The list is not random: actives were taken first. Their share in the collection is about 21%.
Pf growth 48h: Primary qHTS for delayed death inhibitors of the malarial parasite plastid, 48 hour incubation. P. falciparum luciferase growth in erythrocytes, 48 h. Potency, µM (top dose mostly 28.7 µM), inactives show top-dose activity change, negative = inhibition, hits mostly inhibitors. hit rate 5.9% among 310,000; further: potency means the concentration at half of the fitted maximal effect; on the % scale 0 is the no-effect control and ±100 the full control effect
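First compound was added to culture medium, then infected red cells at 0.1% parasitemia and 2% hematocrit (final). After incubation at 37 C under 5% CO2, luciferase detection reagent was dispensed and light output recorded.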
SARS PLP yeast: qHTS of Yeast-based Assay for SARS-CoV PLP | S. cerevisiae expressing SARS-CoV PLpro, growth rescue | Potency, µM (doses to about 32.9 µM), without a hit: at the top dose activity, positive = growth rescue, usual class: activators | hit rate 0.19% among 330,000 | AID 485353, 2010; calls by dose curve; further: potency means the concentration at half of the fitted maximal effect; 0% is about no effect; nearly all actives have a fitted effect of over 55% in size
Shiga toxin inh: A qHTS for Small Molecule Inhibitors of Shiga Toxin; Vero cells, Shiga toxin protein synthesis inhibition reporter; AID 2315, 2010; hit rate 9.2% among 290,000; inhibition, % at 38.7 µM; in the data active means inhibition mostly above about 28%, no sharp cut-off; inactive means mostly below about 43%; further: 0% is about no effect
Pf growth 96h: Primary qHTS for delayed death inhibitors of the malarial parasite plastid, 96 hour incubation; P. falciparum luciferase reporter growth, 96 h; Potency, µM (doses to about 28.7 µM), for inactives: at the top dose activity change, negative = inhibition, actives largely listed as inhibitors; hit rate 6.9% among 320,000; further: potency means the concentration at half of the fitted maximal effect; on the % scale 0 is the no-effect control and ±100 the full control effect
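P. falciparum expressing integrated firefly luciferase, in erythrocytes at 2% hematocrit, 0.05% parasitemia, incubated with compounds 96 h at 37 C, 5% CO2. Growth inhibition read as loss of luminescence; two-generation exposure targets delayed-death apicoplast inhibitors.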
NS1 inh: qHTS Assay for Inhibitors of Influenza NS1 Protein Function | hit rate 0.4% among 270,000 | Potency, µM (series often up to 46.1 µM), for inactives: top-dose activity, positive = more growth; calls by dose curve; further: potency means the concentration at half of the fitted maximal effect; actives are rising curves; nearly all actives have a fitted effect of over 50% in size
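Growth recovery, yeast-based: influenza A NS1 expressed in S. cerevisiae causes slow growth, and suppressors are detected by OD600. The parent strain without NS1 is used as positive control.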
Cycloheximide cs: Cycloheximide Counterscreen for Small Molecule Inhibitors of Shiga Toxin | cell reporter, cycloheximide protein synthesis inhibition counterscreen | max response, % | hit rate 12% among 300,000 | AID 2314, 2010; in the data active means max response mostly above about 13%, no sharp cut-off; inactive means mostly below about 14%; further: read at 38.3 µM for the half of the compounds with a filed dose; 0% is about no effect
* hit, by the source's call; [ ] = another dose, or the depositor's remark. Unless noted, the call rests on the fitted dose curve; in most records, active means well fitted inhibition curve with a large enough effect; inconclusive means small, poorly fitted or top-dose-only effect, or another doubt; inactive means no such curve, though single readings can be large or run the other way.

How did COc1cccc(/C=N/NC(=S)NCCc2ccccc2)c1OC do in these assays?
Pf growth 48h: 5%; SARS PLP yeast: -1%; Shiga toxin inh: 48; Pf growth 96h: 40%; NS1 inh: -5%; Cycloheximide cs: -1

Results for CC(OC(=O)CCOc1ccccc1)C(=O)NC1CC1 (configuration not stated) ?
Pf growth 48h: inconclusive; SARS PLP yeast: 0%; Pf growth 96h: 8%

What do the screens show for `COc1cc2c(cc1NC(=O)CN1CCN(S(=O)(=O)c3ccccc3F)CC1)oc1ccccc12`?
SARS PLP yeast: 10%; Shiga toxin inh: 11; Pf growth 96h: inconclusive; NS1 inh: 5%; Cycloheximide cs: 0

What do the screens show for `CC(=O)Nc1cccc(NC(=O)c2cc(-c3cccnc3)nc3ccc(Br)cc23)c1`?
Pf growth 48h: 5.2µM*; SARS PLP yeast: 12%; Shiga toxin inh: -2; Pf growth 96h: inconclusive; NS1 inh: inconclusive; Cycloheximide cs: 5

Results for COc1ccc(NC(=O)/C=C/c2cccc(F)c2)cn1 ?
Pf growth 48h: 216%; SARS PLP yeast: -10%; Shiga toxin inh: 72*; Pf growth 96h: 147%; NS1 inh: -16%; Cycloheximide cs: 43*

What do the screens show for `Cc1ccc2nc(NC(=O)CCCc3nc4ccccc4s3)sc2c1`?
SARS PLP yeast: -1%; Shiga toxin inh: 117; Pf growth 96h: 160%; NS1 inh: 8%; Cycloheximide cs: 42*

How did CC(C)C(NS(=O)(=O)c1ccc2c(c1)Cc1cc(S(=O)(=O)NC(C(=O)O)C(C)C)ccc1-2)C(=O)O (configuration not stated) do in these assays?
Pf growth 48h: 6%; SARS PLP yeast: -1%; Shiga toxin inh: -6; Pf growth 96h: inconclusive; Cycloheximide cs: 1

What do the screens show for `O=C(NCCc1nc2ccccc2[nH]1)C1CCC(=O)N(CCc2cccc(F)c2)C1` (configuration not stated)?
Pf growth 48h: -3%; SARS PLP yeast: -2%; Shiga toxin inh: -5; Pf growth 96h: inconclusive; NS1 inh: -1%; Cycloheximide cs: -3

What do the screens show for `CCc1nnc(NC(=O)CN2C(=O)N(C)C3(CCCCC3)C2=O)s1`?
Pf growth 48h: inconclusive; SARS PLP yeast: -3%; Pf growth 96h: inconclusive

What do the screens show for `Cc1ccc(/C=C(\C#N)C(=O)NCCN2CCOCC2)cc1`?
Pf growth 48h: inconclusive; SARS PLP yeast: -3%; Shiga toxin inh: -8; Pf growth 96h: 14%; Cycloheximide cs: -9

What do the screens show for `CN1[C@@H]2CC[C@H]1CC(OC(=O)C(O)c1ccccc1)C2` (some centres not stated)?
Pf growth 48h: -10%; Pf growth 96h: 2%

Results for O=c1cc(-c2ccc(O)c(O)c2)oc2cc(O)cc(O)c12 ?
Pf growth 48h: -32%; SARS PLP yeast: 2%; Shiga toxin inh: 67*; Pf growth 96h: 4%; NS1 inh: -3%; Cycloheximide cs: 56*

What do the screens show for `COc1cc(C(c2c(O)cc(C)[nH]c2=O)c2c(O)cc(C)[nH]c2=O)ccc1O`?
Pf growth 48h: 20%; SARS PLP yeast: 0%; Shiga toxin inh: 6; Pf growth 96h: 40%; NS1 inh: 4%; Cycloheximide cs: -2

Results for O=C(NCCc1ccccc1F)C1CCC(=O)N(Cc2ccc(Cl)cc2)C1 (configuration not stated) ?
Pf growth 48h: 11%; SARS PLP yeast: -2%; Shiga toxin inh: 0; Pf growth 96h: 122%; NS1 inh: -6%; Cycloheximide cs: 5

What do the screens show for `O=c1c(N2CCCCC2)coc2ccccc12`?
Pf growth 48h: 60%; SARS PLP yeast: -3%; Shiga toxin inh: 55; Pf growth 96h: 34%; NS1 inh: 4%; Cycloheximide cs: 20*

What do the screens show for `CCOC(=O)Nc1nnc(CCc2ccccc2)s1`?
Pf growth 48h: 7%; SARS PLP yeast: 3%; Shiga toxin inh: -2; NS1 inh: -14%; Cycloheximide cs: -4

How did O=C(Oc1ccc([N+](=O)[O-])cc1)c1cccnc1 do in these assays?
Pf growth 48h: 0%; SARS PLP yeast: inconclusive; Shiga toxin inh: 7; Pf growth 96h: inconclusive; NS1 inh: -2%; Cycloheximide cs: -6

What do the screens show for `CCN(C(=O)c1cnc(NC(C)C)cc1C(F)(F)F)c1ccc(Cl)cc1Cl`?
Pf growth 48h: 2.9µM*; SARS PLP yeast: -3%; Shiga toxin inh: -6; Pf growth 96h: 12µM*; NS1 inh: -5%; Cycloheximide cs: -1

What do the screens show for `Cc1cc(C)cc(CN2CCC(Oc3ccc(C(=O)N4CCCC4)cc3)CC2)c1`?
Pf growth 48h: 12µM*; SARS PLP yeast: -1%; Shiga toxin inh: -6; Pf growth 96h: -19%; NS1 inh: -6%; Cycloheximide cs: -1

Results for COc1ccccc1N1CCN(C(=O)Cc2ccc(Cl)cc2)CC1 ?
Pf growth 48h: 0%; SARS PLP yeast: -2%; Shiga toxin inh: 31; Pf growth 96h: 0%; NS1 inh: -25%; Cycloheximide cs: 17*

What do the screens show for `O=C(NCc1ccncc1)Nc1ccc2c(c1)OCO2`?
Pf growth 48h: 57%; SARS PLP yeast: 1%; Shiga toxin inh: 41*; Pf growth 96h: inconclusive; NS1 inh: 5%; Cycloheximide cs: 26*

Results for CCCn1nc(C(=O)Nc2ccc3c(c2)OCCO3)c2ccccc2c1=O ?
Pf growth 48h: 20%; SARS PLP yeast: 1%; Pf growth 96h: inconclusive

Results for CC(C)c1ccc(NC(=O)c2sccc2-n2cccc2)cc1 ?
Pf growth 48h: 36%; SARS PLP yeast: -15%; Shiga toxin inh: 158*; Pf growth 96h: -13%; Cycloheximide cs: 56*

Results for CCOc1ccc2[nH]cc(-c3csc(N)n3)c2c1 ?
Pf growth 48h: 12µM*; SARS PLP yeast: 1%; Shiga toxin inh: -2; Pf growth 96h: inconclusive; NS1 inh: 8%; Cycloheximide cs: 9

How did CCN(CC)COC(=S)S do in these assays?
NS1 inh: -20%

What do the screens show for `C=CCN1C(=O)c2ccc(C(=O)N(C)CC(=O)Nc3ccccc3C(F)(F)F)cc2C1=O`?
Pf growth 48h: 13%; SARS PLP yeast: 4%; Shiga toxin inh: -28; Pf growth 96h: 48%; NS1 inh: 10%; Cycloheximide cs: 12

What do the screens show for `CC(=O)OC(C(=O)NC1CCCCC1)c1ccccc1F` (configuration not stated)?
Pf growth 48h: 3%; SARS PLP yeast: 1%; Shiga toxin inh: 2; Pf growth 96h: 9.3µM*; NS1 inh: -3%; Cycloheximide cs: -1

What do the screens show for `Cc1cc(S(=O)(=O)NCc2ccccc2)ccc1OCC(=O)N1CCOCC1`?
Pf growth 48h: -1%; SARS PLP yeast: 0%; Shiga toxin inh: 3; Pf growth 96h: -22%; NS1 inh: -1%; Cycloheximide cs: -1

What do the screens show for `Cc1ccccc1NC(=O)Nc1ccc(C(F)(F)F)cc1`?
Pf growth 48h: -101%; SARS PLP yeast: -2%; Shiga toxin inh: 56*; Pf growth 96h: inactive; NS1 inh: -7%; Cycloheximide cs: 23*

Screening results deposited in PubChem BioAssay by National Center for Advancing Translational Sciences (NCATS).
